# From PubChem BioAssay
# ALOX12 inh = inhibitors of human 12S-lipoxygenase ALOX12; P18054; purified 12hLO, xylenol orange hydroperoxide absorbance; Potency, µM (doses to about 108 µM), most hits filed as inhibitors; hit rate 1.1% among 580,000; AID 1671190
# Target sequence (P18054 whole entry, looked up): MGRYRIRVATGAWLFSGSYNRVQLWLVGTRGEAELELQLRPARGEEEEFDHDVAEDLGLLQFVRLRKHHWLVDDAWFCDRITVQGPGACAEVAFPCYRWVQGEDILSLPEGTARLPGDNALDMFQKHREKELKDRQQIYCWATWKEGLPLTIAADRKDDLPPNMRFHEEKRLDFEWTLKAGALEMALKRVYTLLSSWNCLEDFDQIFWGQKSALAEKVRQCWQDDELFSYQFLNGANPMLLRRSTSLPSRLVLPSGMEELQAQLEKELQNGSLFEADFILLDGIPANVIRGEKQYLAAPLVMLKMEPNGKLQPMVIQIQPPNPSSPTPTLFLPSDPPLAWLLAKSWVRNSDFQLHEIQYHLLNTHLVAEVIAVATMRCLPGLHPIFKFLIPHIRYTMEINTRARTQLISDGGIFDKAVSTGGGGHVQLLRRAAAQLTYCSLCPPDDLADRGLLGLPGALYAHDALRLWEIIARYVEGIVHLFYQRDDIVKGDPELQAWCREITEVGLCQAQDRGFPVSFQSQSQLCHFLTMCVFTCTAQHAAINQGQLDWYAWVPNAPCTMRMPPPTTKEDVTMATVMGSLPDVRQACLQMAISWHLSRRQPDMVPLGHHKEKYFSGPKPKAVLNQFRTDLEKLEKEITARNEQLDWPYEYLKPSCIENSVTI
#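 Purified human 12hLO at 150 nM in 25 mM Hepes, 0.01% Triton X-100, pH 7.0, preincubated 15 min at room temperature with compound. Reaction started with 40 uM arachidonic acid, 30 min at room temperature. Hydroperoxide measured by Fe-xylenol orange, 573/405 nm absorbance ratio.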
# IL1B secr inh = inhibitors of inflammasome signaling (IL-1 beta secretion) | activity change, % at 57.5 µM | AID 743279 | THP-1 LPS/ATP IL-1B secretion, AlphaLISA, 16 h; hits give low values | hit rate 4.7% among 360,000; in the data active = activity change below about -50%; inconclusive = mostly about -30% to -49%
#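 Secreted IL-1B measured by AlphaLISA bead assay after 16 h compound exposure of THP-1 cells; compounds (final up to 57.5 uM) added 1 h before LPS (250 ng/mL) and ATP (1.25 mM) stimulation; lower signal means less secretion.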
# HT1080 IDH1KD tx = toxicity to HT-1080 IDH1 knockdown cells (counter line). AID 686971. Potency, µM (doses to about 46.1 µM), actives largely listed as cytotoxic. HT-1080 IDH1 knockdown viability, ATP luminescence, 48 h. hit rate 2% among 360,000
#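 % activity derives from luminescence (CellTiter-Glo), normalised to DMSO and no-cell wells. HT-1080-IDH1KD cells, 750/well, had 48 h compound exposure at 37 °C.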
# DT40 TDP1 CPT = growth inhibition of DT40 Tdp1-/-;hTDP1 cells with camptothecin (screen for TDP1 inhibitors); Potency, µM (doses to about 46.2 µM), actives largely listed as inhibitors; chicken DT40 Tdp1-/-;hTDP1 cells + 20 nM CPT, ATP luminescence, 48 h; AID 686979; hit rate 12% among 420,000; note: nearly all actives have a fitted effect of over 55% in size
#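 Cell growth measured by CellTiter-Glo luminescence after a minimum 48 h, 37 C compound exposure with 20 nM CPT in Tdp1-knockout DT40 cells stably expressing hTDP1, seeded 400/well; qHTS titration format.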
# HT1080NT lethal = kills 2HG-producing HT-1080-NT fibrosarcoma cells. Potency, µM (highest dose often 46.1 µM), actives largely listed as cytotoxic. hit rate 1.6% among 360,000. AID 686970. HT-1080-NT fibrosarcoma viability, CellTiter-Glo ATP luminescence, 48 h;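 note: NT is the 2HG producing partner of a matched IDH1 knockdown line; nearly all actives have a fitted effect of over 55% in size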
#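 Toxicity toward the 2HG-producing NT line was scored as %Activity, normalised to DMSO and no-cell wells, from CellTiter-Glo luminescence after 48 hours' treatment.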
# DT40 TDP1 no CPT = qHTS for Inhibitors of human tyrosyl-DNA phosphodiesterase 1 (TDP1): qHTS in cells in absence of CPT. DT40 Tdp1-/- hTDP1 cells, no CPT, ATP luminescence, 48 h. Potency, µM (series often up to 46.2 µM), hits mostly inhibitors. hit rate 15% among 420,000. AID 686978, 2013; note: nearly all actives have a fitted effect of over 55% in size
#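 Camptothecin absent (DMSO only). Human TDP1-complemented DT40 knockout cells, 400 cells/well, 37 °C for minimum 48 hr; ATP measured via CellTiter-Glo, 30 min dark incubation, luminescence.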
# Numbers stand for hits; n = inactive; u = inconclusive; x = no result given; [ ] = remark or other dose. Shown is part of a subset that was picked to be rich in hits. Unless noted, calls come from the whole dose curve; as a rule, active = well fitted curve in the direction sought with a large enough effect; inconclusive = small, poorly fitted or top-dose-only effect, or another doubt; inactive = no such curve, though single readings can be large; an effect the other way counts as inactive or inconclusive.
SMILES,ALOX12 inh,IL1B secr inh,HT1080 IDH1KD tx,DT40 TDP1 CPT,HT1080NT lethal,DT40 TDP1 no CPT
COc1ccc(-c2cnc3c(NC=O)cc(-c4ccc(C(=O)N5CCOCC5)cc4)cn23)cc1OC,u,u,21µM,4.1µM,u,3.3µM
CN(C)CC(O)COc1cccc(OCC(O)CN(C)C)c1 (stereo unspecified),n,n,n,n,n,n
Cc1cc(C)cc(NC(=O)C2CCCN(c3nnc(-n4c(C)ccc4C)s3)C2)c1 (stereo unspecified),n,x,x,26µM,x,u
Cc1cccc(OCCn2nc(C(=O)O)c3ccccc3c2=O)c1,n,n,n,n,n,n
COc1cccc(-c2cc3nc(-c4ccccc4)cc(=O)n3[nH]2)c1,n,n,1.3µM,2.6µM,1.5µM,2.6µM
COCC(C)NC(=O)NC1(C(F)(F)F)Oc2ccc(Cl)cc2O1 (stereo unspecified),n,n,u,13µM,n,13µM
S=C(NC1CCCCC1)c1ccccc1,32µM,x,x,x,x,x
O=[N+]([O-])c1ccc(Sc2nnnn2-c2ccccc2)nc1,n,-97,21µM,3.3µM,16µM,3.7µM
CCOC(=O)C1=CC[C@@H](c2cccc(C)c2)N(S(=O)(=O)c2ccc(C)cc2)[C@H]1C(=O)OCC,n,n,n,15µM,n,16µM
COc1ccc(C(=O)NCC(=O)OCc2c(Cl)cccc2Cl)cc1OC,n,n,n,u,n,14.6µM
O=C(NCCc1csc2nc(-c3ccccc3F)nn12)c1ccccc1C(F)(F)F,n,x,x,7.3µM,x,9.2µM
Cc1cc(C)c(NC(=O)CSc2nc(COc3ccccc3)nc3ccccc23)c(C)c1,n,-63.5,u,23.1µM,n,18.4µM
COc1ccc(C(=O)CC(Nc2ccc([N+](=O)[O-])cc2)c2ccc(Cl)cc2)cc1 (stereo unspecified),n,-53,10µM,u,u,18µM
Cc1c(NC(=O)C(C)OC(=O)c2ccc([N+](=O)[O-])s2)c(=O)n(-c2ccccc2)n1C (stereo unspecified),n,n,n,23.1µM,n,16.4µM
Oc1ccc(-c2nc3ccccn3c2NCc2ccco2)cc1,n,n,n,n,n,u
Cc1ccccc1OCC(=O)NC(=S)Nc1ccc(S(=O)(=O)NC2CCCCC2)cc1,n,n,n[9.24 µM],u,u,13µM
O=C(C1C2C(=O)N(CCOc3ccccc3)C[C@@]23C=C[C@@H]1O3)N1CCSCC1 (stereo partly specified),n,x,x,x,x,x
Fc1ccc(-n2cc(-c3ccccc3)c3c(NCCc4ccccc4)ncnc32)cc1,n,x,x,u,x,u
CN1CCc2c(sc3c2C(=O)NC(c2ccc(OC(=O)c4ccc(C(C)(C)C)cc4)cc2)N3)C1 (stereo unspecified),n,x,x,u,x,u
O=C(c1ccnc(-c2cncnc2)c1)N1CCCC1,n,x,x,x,x,x
CCOc1cccc2sc(N(CCCN(C)C)C(=O)c3ccc(S(=O)(=O)N(C)c4ccccc4)cc3)nc12,u,n,u,u,u,u
CCOC(=O)C1=C(c2ccccc2)NC(SCC(=O)NC2CCCCC2)=C(C#N)C1c1ccco1 (stereo unspecified),n,-55,n,n,n,n
O=C(c1ccc(CS(=O)Cc2ccc(Cl)cc2)o1)N1CCN(c2cccc(Cl)c2)CC1 (stereo unspecified),n,-83.4,u,u,u,n
Cc1cccc(CNc2ncnc3ccc(-c4ccc5c(c4)OCCO5)cc23)c1,50µM,x,x,x,x,x
Cc1ccc(C)n1-c1nnc(N2CCCC(C(=O)Nc3ccc(C(C)C)cc3)C2)s1 (stereo unspecified),u,x,x,21µM,x,13µM
SMILES,ALOX12 inh,IL1B secr inh,HT1080 IDH1KD tx,DT40 TDP1 CPT,HT1080NT lethal,DT40 TDP1 no CPT
CCOC(=O)C(NC(=O)/C=C/c1ccc2cc(OC)ccc2c1)C(=O)OCC,n,x,x,x,x,x
C=CCc1cccc(CNc2nc3ccccc3n2CCC)c1O,n,u,u,u,u,23µM
CN(Cc1ccccc1)C(=S)NC(=O)c1ccc(-c2ccccc2)cc1,n,n,u,4.6µM,n,4.6µM
CN(C1=C(N2CCOCC2)C(=O)c2ccccc2C1=O)c1ccccc1,n,-86,n,13µM,n,16µM
COc1ccc(CCNC(=O)C2CCN(S(=O)(=O)c3cccc4nsnc34)CC2)cc1OC,n,n,n,n,n,u
O=C(CCN1C(=O)C2C3C=CC(C3)C2C1=O)Nc1ccccn1 (stereo unspecified),n,n,n,n,n,n
CC(C)NC(=O)Cc1ccc(-n2c(=O)c3ccccc3n(Cc3cccc(Cl)c3)c2=O)cc1,n,x,x,x,x,x
COc1ccc(CCN2C(=O)CC(N3CCOCC3)C2=O)cc1OC (stereo unspecified),n,n,n,n,n,n
COCCn1c(=O)n([C@H]2CCCN(C(=O)c3cc(C)nn3C)C2)c2ncccc21,n,x,x,x,x,x
CN(/C=C/C(=C/C=[N+](C)c1ccccc1)OCCCS(=O)(=O)[O-])c1ccccc1,u,n,n,n,n,n
CC(=O)Nc1ccc(S(=O)(=O)[C@H]2CS(=O)(=O)C[C@@H]2N2CCCC2)cc1,n,x,x,x,x,x
Cc1cccnc1NC(=O)COc1ccc2c(=O)c(Oc3ccccc3)c(C)oc2c1,n,x,x,x,x,x
Cc1ccc2nc(SCC(=O)Nc3ccc4c(c3)CCC4)[nH]c2c1,n,n,n,18µM,n,u
CC(C)(C)OC(=O)C[C@H]1C/C=C\C[C@@H](CC(=O)N(CCO)Cc2ccccc2)C(=O)NC[C@@H](c2ccccc2)OC1=O,n,n,n,u,n,18µM
CCCCOc1ccccc1C1CC(=O)Nc2cc(OC)c(OC)cc21 (stereo unspecified),n,x,x,u,x,u
O=C(Cc1ccc(-c2ccccc2)cc1)N1CC(COc2ccccc2)C2(C1)CN(C(=O)c1cn[nH]c1)C2 (stereo unspecified),n,x,x,x,x,x
CN1CCc2c(OCC(=O)N3CCCc4ccccc43)cccc2C1=O,n,n,n,n,n,29.1µM
N#Cc1ccccc1-c1ccc(CSc2nnnn2-c2cccc(F)c2)cc1,n,x,x,x,x,x
Cc1ccc(Nc2ncccc2C(N)=O)cc1,n,n,n,n,n,n
CCCCOc1cc(NCc2ccccc2)c2ncn(C(C)C)c2c1,u,n,u,23µM,n,21µM
Cc1noc(C)c1S(=O)(=O)N1CCCC(CCc2ccc(F)c(F)c2)C1 (stereo unspecified),n,x,x,x,x,x
NC(=O)[C@@H]1C[C@H](Oc2cccnc2)CN1C(=O)C1CCCCC1,n,x,x,x,x,x
OCCC1CN(Cc2ccc(-c3ccco3)cc2)CCN1Cc1ccsc1 (stereo unspecified),n,-61,n,u,n,u
COc1ccc(NC(=O)C(c2ccc(C#N)cc2)n2c(=O)c(-c3ccco3)nc3ccccc32)cc1 (stereo unspecified),u,n,n,n,n,n
COc1ccc(N2CCN(C(CNC(=O)C(C)(C)C)c3cccnc3)CC2)cc1 (stereo unspecified),n,n,n,n,n,u
